Bioassay records as filed in PubChem BioAssay.
Many of the other results were omitted from the sample, so hits are more common in it than they were.
IL-1B inflam inh: qHTS for Inhibitors of Inflammasome Signaling: IL-1-beta AlphaLISA Primary Screen | activity change, % at 57.5 µM | AID 743279, 2014 | THP-1 LPS/ATP IL-1B secretion, AlphaLISA, 16 h; stronger effect = lower value | 360,000 tested, 4.7% active; in the data active means activity change below about -50%; inconclusive means mostly about -30% to -49%
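Secreted IL-1B measured by AlphaLISA bead assay after 16 h compound exposure of THP-1 cells; compounds (final up to 57.5 uM) added 1 h before LPS (250 ng/mL) and ATP (1.25 mM) stimulation; lower signal means less secretion.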
DT40 TDP1 no CPT: qHTS for Inhibitors of human tyrosyl-DNA phosphodiesterase 1 (TDP1): qHTS in cells in absence of CPT; 420,000 tested, 15% active; DT40 Tdp1-/- hTDP1 cells, no CPT, ATP luminescence, 48 h; Potency, µM (doses to about 46.2 µM), actives largely listed as inhibitors; further: nearly all actives have a fitted effect of over 55% in size
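Chicken DT40 Tdp1-/- cells complemented with human TDP1, screened without camptothecin (DMSO vehicle only), 400 cells/well. Compounds pin-transferred, cells incubated at 37 °C for at least 48 hr. Growth read as ATP-dependent luminescence (CellTiter-Glo, 30 min at RT).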
HT1080-NT tox: qHTS for induction of synthetic lethality in tumor cells producing 2HG: qHTS for the HT-1080-NT fibrosarcoma cell line | HT-1080-NT fibrosarcoma viability, CellTiter-Glo ATP luminescence, 48 h | Potency, µM (titrated, usually from 46.1 µM), hits mostly cytotoxic | 360,000 tested, 1.6% active | AID 686970, 2013;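 further: NT is the 2HG producing partner of a matched IDH1 knockdown line; nearly all actives have a fitted effect of over 55% in size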
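A 48-hour cytotoxicity screen used HT-1080-NT cells plated 2 hours before compound delivery. ATP-based CellTiter-Glo luminescence measured viability, normalized to DMSO and no-cell controls.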
HT1080 IDH1KD tx: qHTS for induction of synthetic lethality in tumor cells producing 2HG: qHTS for the HT-1080-IDH1KD cell line. Potency, µM (titrated, usually from 46.1 µM), most hits filed as cytotoxic. AID 686971, 2013. HT-1080 IDH1 knockdown viability, ATP luminescence, 48 h. 360,000 tested, 2% active
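IDH1KD HT-1080 cells, 750/well, RPMI + 5% FBS; compound pinned after 2 h settling; 48 h, 37 °C; CellTiter-Glo luminescence; % activity normalised to DMSO and no-cell wells; curves fitted, classed by r2 and efficacy.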
12-LOX inh: Primary qHTS assay for inhibitors of human arachidonate 12S-lipoxygenase (ALOX12): Round 2 | Polyunsaturated fatty acid lipoxygenase ALOX12 (Homo sapiens), P18054 | 580,000 tested, 1.1% active | purified 12hLO, xylenol orange hydroperoxide absorbance | Potency, µM (top dose mostly 108 µM), most hits filed as inhibitors | AID 1671190, 2021
Target sequence (P18054 whole entry, looked up): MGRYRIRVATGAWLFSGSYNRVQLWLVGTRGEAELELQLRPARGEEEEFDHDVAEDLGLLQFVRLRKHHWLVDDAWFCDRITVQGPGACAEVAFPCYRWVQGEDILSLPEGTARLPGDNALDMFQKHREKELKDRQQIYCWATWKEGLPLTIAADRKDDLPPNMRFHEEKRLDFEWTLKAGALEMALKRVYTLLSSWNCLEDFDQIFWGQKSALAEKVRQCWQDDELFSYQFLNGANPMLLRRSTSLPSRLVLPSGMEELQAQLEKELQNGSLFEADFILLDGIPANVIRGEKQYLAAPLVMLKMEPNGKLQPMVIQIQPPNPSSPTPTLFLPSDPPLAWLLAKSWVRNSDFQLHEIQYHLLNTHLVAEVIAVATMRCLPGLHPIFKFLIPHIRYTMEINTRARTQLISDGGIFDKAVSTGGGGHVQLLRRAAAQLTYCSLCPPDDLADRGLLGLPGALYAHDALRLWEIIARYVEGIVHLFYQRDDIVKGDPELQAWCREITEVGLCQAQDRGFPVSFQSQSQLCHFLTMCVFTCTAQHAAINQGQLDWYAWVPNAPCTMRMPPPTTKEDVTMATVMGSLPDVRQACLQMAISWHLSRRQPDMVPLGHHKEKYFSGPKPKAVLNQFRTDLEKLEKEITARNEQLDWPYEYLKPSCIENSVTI
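Hydroperoxide product was detected by ferrous iron/xylenol orange as the 573 to 405 nm absorbance ratio. Arachidonic acid at 40 uM (final) was turned over for 30 min at room temperature by 150 nM human 12hLO, pH 7.0 Hepes buffer, after 15 min compound preincubation.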
TDP1 cell CPT: qHTS for Inhibitors of human tyrosyl-DNA phosphodiesterase 1 (TDP1): qHTS in cells in presence of CPT; AID 686979, 2013; Potency, µM (series often up to 46.2 µM), actives largely listed as inhibitors; 420,000 tested, 12% active; chicken DT40 Tdp1-/-;hTDP1 cells + 20 nM CPT, ATP luminescence, 48 h; further: nearly all actives have a fitted effect of over 55% in size
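Cell growth measured by CellTiter-Glo luminescence after a minimum 48 h, 37 C compound exposure with 20 nM CPT in Tdp1-knockout DT40 cells stably expressing hTDP1, seeded 400/well; qHTS titration format.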
Hits are given with their value; – = inactive; ? = inconclusive; · = not tested or not shown; [ ] = dose if it differs, or a comment. Unless noted, the call rests on the fitted dose curve; in most records, active means well fitted curve in the direction sought with a large enough effect; inconclusive means small, poorly fitted or top-dose-only effect, or another doubt; inactive means no such curve, though single readings can be large; an effect the other way counts as inactive or inconclusive.

SMILES	IL-1B inflam inh	DT40 TDP1 no CPT	HT1080-NT tox	HT1080 IDH1KD tx	12-LOX inh	TDP1 cell CPT
CCCCN(CCCC)C(=O)C1CC(=O)OC12CCOC(C)(C)C2 (stereo not given)	·	·	·	·	–	·
CCOc1ccc(C(NC(=O)/C=C/c2ccco2)c2ccc(OC)c(OC)c2)cc1 (stereo not given)	?	–	–	–	?	–
CN(Cc1ccccc1)C(=O)c1[nH]cnc1C(=O)Nc1nccs1	–	–	–	–	–	?
Cc1[nH]nc2c1C(c1ccc(-c3ccc(Cl)cc3)o1)C(C#N)=C(N)O2 (stereo not given)	-100.8	?	?	?	?	13µM
COc1ccc(F)cc1-c1cccc(C(=O)O)c1	·	·	·	·	–[12.5 µM]	·
COc1nc(N(C)C)nc(-n2cnc(SCc3ccccc3)n2)n1	·	·	·	·	–	·
COc1ccc(CCNc2oc(-c3cccc4ccccc34)nc2P(=O)(OC)OC)cc1OC	–	15µM	–	–	–	?
N/C(=N\S(=O)(=O)c1cc(C(F)(F)F)cc(C(F)(F)F)c1)c1ccc(Cl)cc1	–	21µM	?	?	–	18µM
CNC(=O)c1ccc(NC(=O)c2cccc(N(C)C)c2)cc1	·	·	·	·	–	·
COCc1ccc(C(=O)Nc2ccc(NC(C)=O)cc2C(F)(F)F)cc1	·	·	·	·	–	·
COc1cccc(N2CCN(c3ncnc4c3c(-c3ccccc3)cn4-c3cccc(C(F)(F)F)c3)CC2)c1	·	?	·	·	–	–
COc1cc(-c2ccc(N3C(c4ccsc4)=Cc4ccccc4C3CC(C)=O)cc2)cc(OC)c1OC (stereo not given)	–	?	–	–	?	?
CCc1ccc(NC(=O)c2ccc3c(c2)N(CC)C2CCCCN2C3=O)cc1 (stereo not given)	·	·	·	·	–	·
O=C1C(N2CCOCC2)=Cc2cccc3cccc1c23	–	?	–	–	?	?
c1cncc(OC2CCN(Cc3ccc4c(c3)CN(Cc3ccc5c(c3)OCO5)CCO4)CC2)c1	·	?	·	·	–	–[9.04 µM]
CSc1ccc(/C=C/C(=O)c2ccc(N(C)C)cc2)cc1	·	·	·	·	–	·
CCOc1ccc2oc(C(=O)N(C)CC(=O)Nc3ccc(OCC)c(OCC)c3)c(C)c2c1	–	18µM	–	–	–	?
Cc1ccc(-c2nc3c4ccccc4ccn3c2Cc2ccccc2)cc1	–	?	–	–	–	?
Cc1ccn2c(NCc3ccco3)c(-c3ccccc3)nc2c1	·	11.2µM	–	–	·	?
COCCNc1nc(NCCOC)c2sc(-c3ccccc3)cc2n1	·	25.9µM	–	–	–	25.9µM
O=c1c2nncn2c2cccnc2n1CCNc1ncc(C(F)(F)F)cc1Cl	–	–	–	–	–	–
O=C(Nc1ccc2c(c1)OCO2)C1CCN(C(=O)c2n[nH]c(=O)c3ccccc23)CC1	·	·	·	·	–	·
COc1cccc(/C=N/N=C(\N)c2nonc2N)c1O	–	0.92µM	?	–	–	0.0065µM
Fc1cccc(NCc2ccccc2-c2nnc(-c3ccccc3Cl)o2)c1	·	?	·	·	–	?
CC(C)(C)c1ccc(C(=O)N2CCC2(C)C(=O)Nc2ccc3nc[nH]c3c2)cc1 (stereo not given)	–	18µM	–	–	·	15µM
SMILES	IL-1B inflam inh	DT40 TDP1 no CPT	HT1080-NT tox	HT1080 IDH1KD tx	12-LOX inh	TDP1 cell CPT
N#Cc1ccc(C23CC4(C2)[C@H](CN(Cc2ccc(C(F)(F)F)cc2)[C@@H]4c2ccccc2)C3c2ccc(C(F)(F)F)cc2)cc1 (stereo not given in full)	–	20.6µM	–	–	–	?
COc1ccc(Cl)cc1NC(=O)[C@H]1C[C@H](CCC(N)=O)N[C@]12C(=O)Nc1c(C)cc(Cl)cc12	·	·	·	·	–	·
CN(C)C(CNC(=O)c1ccc(-c2ccccc2)cc1)c1ccccc1 (stereo not given)	-54	18µM	16µM	16µM	?	?
COc1ccc(C(=O)N2CCCC(Nc3ccc(C(C)C)cc3)C2)c(OC)n1 (stereo not given)	–	23.1µM	–	–	?	?
CCOC(=O)C1=C[C@@H](C(C)(C)C)N(S(=O)(=O)c2ccc(C)cc2)[C@H]1c1ccc(F)cc1	–	23.1µM	–	?	–	18.4µM
Cc1cc(NC(=O)CNc2cc(S(=O)(=O)N3CCCCC3)ccc2Oc2ccccc2)no1	·	·	·	·	–	·
O=C(Nc1ccc(S(=O)(=O)N2CCCCC2)cc1)c1cc2c(=O)n3ccccc3nc2s1	·	·	·	·	–	·
CCOC(=O)Cc1csc(NC(=O)CSc2ncnc3c2cnn3-c2ccc(OC)cc2)n1	–	14.6µM	–	–	–	?
CC(=O)N1CCC([C@@H]2CN(Cc3cccnc3)C[C@H]2CO)CC1	·	·	·	·	–	·
Cn1c(=O)n(C)c2cc([N+](=O)[O-])c(N3CCN(C(=O)c4cccc(Cl)c4)CC3)cc21	–	18.4µM	–	–	–	?
Cc1cccc2nc(-c3cccnc3)c(Nc3ccc(C(C)C)cc3)n12	·	16µM	·	·	–	?
O=C(CSc1nc2ccccc2[nH]1)Nc1cccc(S(=O)(=O)N2CCOCC2)c1	?	?	–	–	–	?
CC(C)NC(NC(=O)/C=C/c1ccccc1)C(Cl)(Cl)Cl (stereo not given)	–	?	–	–	–	–
CCOc1ccc(CCNC(=O)c2ccc3nc(N4CCOCC4)sc3c2)cc1OCC	–	?	–	–	–	?
C=Cn1cc[n+](CC(=O)c2ccc(-c3ccccc3)cc2)c1	?	2.3µM	–	–	–	3.3µM
COC(=O)[C@@]12C[C@@H](CC(=O)NCc3ccc(C)o3)C(=O)N(Cc3ccco3)C1=CCC(C)(C)C2	–	?	–	–	?	?
COc1c(/C=N/Nc2nc(N3CCCCC3)nc(N3CCCCC3)n2)cccc1[N+](=O)[O-]	–	?	–	–	–	?
CC1=CC2=NC(=O)/C(=C\c3cccn3CCOc3ccc(C)c(C)c3)C(=N)N2O1	-60	?	–	–	–	?
Cn1ccnc1CN1C(=O)CO[C@H]2CN(CCCc3ccccc3)C[C@H]21	·	·	·	·	–	·
CSc1ccc(/C=C/C(=O)c2ccc(O)cc2)cc1	-79	–	?	?	?	18µM
CN(/C=C/c1c([N+](=O)[O-])c(=O)n(C)c(=O)n1C)c1ccccc1	–	–	–	–	–	–
OCCNCc1ccc(-c2ccccc2)o1	·	·	·	·	–	·
CNC(=O)c1[nH]nc2c1CCc1cc(OC)ccc1-2	?	?	–	–	–	?
CCCc1cc2c(=O)c(-c3ccccn3)coc2cc1OC	–	8.2µM	?	–[9.24 µM]	–	?
Cc1cccc(N2CCN(C(C(=O)NCc3ccccc3)c3ccco3)CC2)c1C (stereo not given)	–	?	?	?	–	?
Cc1cccc(-c2nocc2CCC(=O)NCc2ccc(F)cc2F)c1	·	·	·	·	–	·
O=C(/C=C/c1ccccc1Br)c1ccc(O)cc1	·	·	·	·	–	·
